Screens as filed in PubChem BioAssay.
Most compounds without a hit are left out; they make up all but 1.6% or so of the library.
GRK2 inh: blocks RNA aptamer binding to human GRK2 | inhibition of aptamer binding, % at 10 µM | bead flow cytometry, FAM-aptamer displacement from GRK2 | actives 0.59% (n = 330,000) | P25098;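 active = inhibition of aptamer binding above 40%, roughly 3 SD of noise, on plates passing a quality check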;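 also: median bead fluorescence of bound FAM aptamer so fluorescent compounds give negative values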
JMJD2C inh: blocks human GASC-1 demethylase activity; actives 0.069% (n = 330,000); inhibition, % at 2.35 µM; GST-JMJD2C(1-420) H3K9me3 demethylation, DELFIA europium; Q9H3R0;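 active = more than half of a compound's replicate wells show inhibition beyond 50%, single wells judged on their own value; inconclusive = some, but no more than half, of replicates pass 50% inhibition; inactive = no replicate passes 50% inhibition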;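 also: signal counts dimethyl H3K9 product captured on neutravidin plate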
Target sequence (Q9H3R0 1-420 limits assumed): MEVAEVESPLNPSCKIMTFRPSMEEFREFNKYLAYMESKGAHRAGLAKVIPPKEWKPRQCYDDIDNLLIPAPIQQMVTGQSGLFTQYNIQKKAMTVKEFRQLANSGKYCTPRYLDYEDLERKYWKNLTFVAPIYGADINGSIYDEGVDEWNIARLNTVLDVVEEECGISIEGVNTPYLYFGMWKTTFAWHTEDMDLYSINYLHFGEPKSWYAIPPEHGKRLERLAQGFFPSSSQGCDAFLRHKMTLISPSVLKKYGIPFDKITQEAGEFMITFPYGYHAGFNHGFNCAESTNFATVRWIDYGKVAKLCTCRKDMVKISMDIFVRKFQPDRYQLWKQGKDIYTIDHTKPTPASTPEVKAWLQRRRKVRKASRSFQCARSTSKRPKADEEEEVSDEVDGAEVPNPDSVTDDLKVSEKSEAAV
PREPL inh: inhibitors of human prolyl oligopeptidase-like enzyme PREPL; recombinant PREPL, fluorescence polarization activity-based probe; inhibition, % at 5.96 µM; actives 0.68% (n = 320,000); in the data active = inhibition above about 43%
VLA-4 inh: inhibition in a human VLA-4 binding assay. VLA-4 expressing cells, ligand binding flow cytometry. P13612. inhibition, % (about 7 µM as worked out from the volumes in the protocol). actives 0.2% (n = 330,000); in the data active = inhibition above about 50%
DSG3 Ab inh: human desmoglein-3 autoantibody binding inhibition; DSG3-coupled beads, scFv-anti-DSG3-GFP binding, flow cytometry; stronger effect = lower value; binding (percent of control), % at 10 µM; actives 0.48% (n = 310,000); AID 588358;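 active = binding more than 3 SD below its plate's average and above zero; inconclusive = below that plate limit but binding exactly zero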;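 also: hits lower antibody fragment binding to DSG3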
GRK2 inh confirm: confirmation of human GRK2 inhibitors displacing RNA aptamer; shares compounds with GRK2 inh; bead-bound GRK2, FAM-aptamer displacement, flow cytometry; aptamer displacement, % at 10 µM; actives 4% (n = 2,000); AID 504451;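 active = aptamer displacement above 40%, near three times the noise of non-fluorescent compounds, on plates passing quality checks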;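 also: negative values mostly reflect intrinsic compound fluorescence rather than true enhancement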
FAM quench CP1: quenches fluorescent RNA aptamer, GRK2 hit artifact; 2,000 tested, under 10 active; Carboxyfluorescein RNA aptamer on beads, flow cytometry quenching; stronger effect = lower value; AID 504580; shares compounds with GRK2 inh; fluorescence response (% of DMSO), % at 10 µM;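 active = compounds that quench the bead-bound fluorescent RNA probe, cutting fluorescence to under half of the solvent control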;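 also: counterscreen run without GRK2 so only probe quenching by compound is measured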
Of the large screens only hits and unclear results are named; the others gave an inactive call (follow-up assays come after a bar, where shown).

COc1cc(C(C(=O)NC2CCCCC2)N(C(=O)Cc2c[nH]c3ccccc23)c2ccccc2C)cc(OC)c1OC (stereo not drawn)	none
Cc1ccc(-n2nnnc2-c2cccs2)cc1[N+](=O)[O-]	none
O=C(CCn1c(=O)oc2ccccc21)Nc1ccc(N2CCOCC2)cc1	none
COc1ccc(N(C(=O)c2ccco2)C(C(=O)NC2CCCC2)c2ccncc2)cc1 (stereo not drawn)	GRK2 inh 83 | GRK2 inh confirm inactive | FAM quench CP1 inactive
Cc1nc(CC(=O)N/N=C/c2ccc(OCC(=O)O)cc2)cs1	none
O=C(O)c1ccccc1Nc1cccc(OCc2ccc3ccccc3n2)c1	none (no result: JMJD2C inh) | GRK2 inh confirm inactive | FAM quench CP1 inactive
Cc1cccc(OCC(=O)NCC(=O)N/N=C/c2ccc([N+](=O)[O-])cc2)c1	none
CCOc1cc(N2CCOCC2)c(OCC)cc1NC(=O)c1ccc(OC)c(S(=O)(=O)N2CCOCC2)c1	none | GRK2 inh confirm inactive | FAM quench CP1 inactive
CC1=C(C(=O)Nc2cc(C(=O)N(C)Cc3ccccc3)ccc2C)SCCO1	none | GRK2 inh confirm inactive | FAM quench CP1 inactive
CCOc1ccc(C(=O)c2nc3c(n2O)CCCC3)cc1	none | GRK2 inh confirm inactive | FAM quench CP1 inactive
CC(=O)N(O)CCCCCNC(=O)CCC(=O)N(O)CCCCCNC(=O)CCC(=O)N(O)CCCCCN	none
COCCN(C(=S)Nc1ccc(Cl)cc1OC)C1CCN(C(C)=O)CC1	none
COc1ccc(NC(=O)C2=CC(c3ccc(C)cc3)=NS(=O)(=O)N2C)cc1	GRK2 inh 54 | GRK2 inh confirm inactive | FAM quench CP1 inactive
COc1ccc(-n2nc(C(=O)NCc3cc(OC)ccc3OC)c3c4ccccc4n(C)c3c2=O)cc1	GRK2 inh 77.0 | GRK2 inh confirm inactive | FAM quench CP1 inactive
COc1ccc(CNC(=O)CN2C(=O)NC(C)(c3ccc(Cl)cc3)C2=O)cc1 (stereo not drawn)	GRK2 inh 54 | GRK2 inh confirm inactive | FAM quench CP1 inactive
CCOC(=O)c1ccccc1NC(=O)C1CC(=O)N(c2ccccc2)C1 (stereo not drawn)	none
N/C(=N\OC(=O)/C=C/c1ccccc1Cl)c1cccnc1	GRK2 inh 75 | GRK2 inh confirm inactive | FAM quench CP1 inactive
CNC(C)C(=O)NC(C(=O)N1CCCC1C(=O)NNc1ccccc1)C(C)C (stereo not drawn)	GRK2 inh 67 | GRK2 inh confirm inactive | FAM quench CP1 inactive
Cc1oc(-c2ccc(Cl)cc2)nc1CN1CCCC(C(=O)NCc2ccco2)C1 (stereo not drawn)	none | GRK2 inh confirm inactive | FAM quench CP1 inactive
O=C1COc2ccc(S(=O)(=O)N3CCN(c4ccccc4F)CC3)cc2N1	none
Nc1nc(O)c(N=Nc2ccc(S(N)(=O)=O)cc2)c(=O)[nH]1	GRK2 inh 44 (no result: PREPL inh, DSG3 Ab inh) | GRK2 inh confirm inactive | FAM quench CP1 inactive
O=C(C[C@@H]1C[C@H]2c3cc(NC(=O)Nc4ccccc4F)ccc3O[C@H]2[C@H](CO)O1)NCC(F)(F)F	none (no result: GRK2 inh, JMJD2C inh, PREPL inh, VLA-4 inh)
Cc1c(NS(=O)(=O)c2cccc(C(=O)NCc3ccccc3Cl)c2)c(=O)n(-c2ccccc2)n1C	none (no result: GRK2 inh, JMJD2C inh, PREPL inh, VLA-4 inh) | GRK2 inh confirm inactive | FAM quench CP1 inactive
CCC(C)c1ccccc1NC(=O)COC(=O)C1=COCCO1 (stereo not drawn)	none
O=C(O)CCN1CCN(S(=O)(=O)c2ccc3ccccc3c2)CC1	none
COc1ccc(OC)c(CN2CCN(C(=O)c3cccc(S(=O)(=O)N(C)c4ccccc4)c3)CC2)c1	none (no result: GRK2 inh, JMJD2C inh, PREPL inh, VLA-4 inh)
C=CCn1c(N)cc(=O)nc1SCC(=O)N1CCN(c2ccc(F)cc2)CC1	GRK2 inh 56.0 | GRK2 inh confirm inactive | FAM quench CP1 inactive
Clc1ccc2c(N/N=C/c3cccc(Br)c3)ccnc2c1	GRK2 inh 73 | GRK2 inh confirm inactive | FAM quench CP1 inactive
Nc1c(/C=C2/C=CC(=O)C(O)=C2)c(=O)nc2sc(CC(=O)N3CCCC3)nn12	none
